# Compound activity as filed in PubChem BioAssay.
# The list is not random: actives were taken first. Their share in the collection is about 12%.
# Sm TGR inh: S. mansoni TGR enzyme inhibition | purified TGR, DTNB reduction, TNB absorbance 405 nm | Potency, µM (top dose mostly 114 µM), inactives show top-dose activity change, negative = inhibition, actives largely listed as inhibitors | 360,000 tested, 3% active; further: on the % scale 0 is the no-effect control and ±100 the full control effect; nearly all actives have a fitted effect of over 60% in size
#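 Kinetic colorimetric format: TGR-catalysed, NADPH-driven DTNB reduction monitored via TNB absorbance. Enzyme dispensed at 20 nM; compound exposure 15 min at room temperature before reaction start.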
# Pf growth 96h: P. falciparum growth inhibition at 96 hours; P. falciparum luciferase reporter growth, 96 h; Potency, µM (highest dose often 28.7 µM), for inactives: at the top dose activity change, negative = inhibition, most hits filed as inhibitors; 320,000 tested, 6.9% active; AID 504834; further: on the % scale 0 is the no-effect control and ±100 the full control effect
#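 Two parasite generations (96 h, 37 C, 5% CO2) of compound exposure in infected erythrocytes (0.05% parasitemia, 2% hematocrit). Luciferase-reporter P. falciparum; decreased luminescence indicates inhibited growth, aimed at apicoplast-acting delayed death.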
# Pf growth 48h: inhibits P. falciparum growth in the first generation, 48 h. P. falciparum luciferase growth in erythrocytes, 48 h. Potency, µM (doses to about 28.7 µM), for the others: at the top dose activity change, negative = inhibition, hits mostly inhibitors. 310,000 tested, 5.9% active. AID 504832; further: on the % scale 0 is the no-effect control and ±100 the full control effect
#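 Luciferase-expressing parasites in RBCs, 2% Hct / 0.1% parasitemia final; RPMI 1640 + 0.5% Albumax; 37 C, 5% CO2, one generation; luminescence read-out, lower signal = inhibition.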
# SARS PLpro yeast: inhibitors of SARS-CoV papain-like protease in yeast. S. cerevisiae expressing SARS-CoV PLpro, growth rescue. Potency, µM (top dose mostly 32.9 µM), inactives show top-dose activity, positive = growth rescue, hits mostly activators. 330,000 tested, 0.19% active. AID 485353; calls by dose curve; further: 0% is about no effect; nearly all actives have a fitted effect of over 55% in size
# * = called active by the depositor; ? = inconclusive; . = no result given. Unless noted, the call rests on the fitted dose curve; in most records, active means well fitted curve in the direction sought with a large enough effect; inconclusive means small, poorly fitted or top-dose-only effect, or another doubt; inactive means no such curve, though single readings can be large; an effect the other way counts as inactive or inconclusive. Potency means the concentration at half of the fitted maximal effect.
SMILES,Sm TGR inh,Pf growth 96h,Pf growth 48h,SARS PLpro yeast
CCOC(=O)c1ccc(N2C(=O)CC(C)(CC)CC2=O)cc1,1%,39%,?,0%
CCOC(=O)c1sc(=S)n(-c2ccc(Cl)cc2)c1C,-1%,?,5.2µM*,5%
CCN(C(=O)CN1C(=O)NC(c2ccccc2)(c2ccccc2)C1=O)c1ccccc1,4%,?,13µM*,-4%
CCOc1ccccc1NC(=O)c1cnc(N2CCOCC2)c2ccccc12,2%,.,.,.
Nc1c(Cl)ncnc1N/N=C/c1cccnc1,50µM*,7%,25%,-4%
CCOC(=O)c1nn2c(C(F)(F)F)cc(-c3ccc(OC)cc3)nc2c1Br,-21%,?,26%,15%
N#CC(c1ccc(Cl)cc1)c1ccc2c(C(F)(F)F)cc(C(F)(F)F)nc2n1 (stereo not drawn),20%,2.6µM*,.,-42%
CCCc1nn2c(=O)cc(COC(=O)c3ccccc3NC(=O)C3CCCCC3)nc2s1,-9%,.,.,.
CC(=O)Nc1ccc(-c2cn3ccsc3n2)cc1,-3%,10µM*,229%,19%
CCOc1ccc(N(CC(=O)Nc2ccc(OC)cc2)S(=O)(=O)c2ccc(Cl)cc2)cc1,6%,.,.,.
O=C(OCc1ccccc1)/C(=C(\O)c1ccccc1Br)c1ccc(-c2ccccc2)cn1,-2%,1%,?,2%
COc1ccccc1CCNC(=O)C(=O)NCC1OCCCN1S(=O)(=O)c1cc(C)ccc1C (stereo not drawn),0%,?,?,-5%
Oc1c(Br)cc(Cl)cc1C=Nc1ccccc1Br,22µM*,36%,-28%,-13%
NC1(C#Cc2ccc3oc(=O)c(-n4cc(C5(O)CCCCC5)nn4)cc3c2)CCCCC1,.,.,.,-2%
O=C(CN(C(=O)c1ccccc1Cl)C1CCCCC1)Nc1ccc(Cl)c([N+](=O)[O-])c1,-7%,31%,13µM*,-7%
Cc1[nH]c2ccccc2c1/C=N/NC(=O)c1cc(-c2ccncc2)nc2ccccc12,2%,6.6µM*,?,5%
CCOc1ccc(C2C(=O)N(C3CCCCCC3)CC(=O)N2Cc2ccccc2)cc1OC (stereo not drawn),6%,.,.,.
CCCCn1c(=N)c(S(=O)(=O)c2ccc(C)cc2)cc2c(=O)n3cc(C)ccc3nc21,7%,.,.,.
Cc1cccc(C(=O)NCCc2nc3ccccc3n2Cc2ccc(Cl)cc2)c1,6%,.,.,.
CCCSc1nc(N)c2c3c(sc2n1)CN(C)CC3,-22%,?,?,-1%
CC1=NN(C(N)=S)C(=O)C1N=Nc1ccc([N+](=O)[O-])cc1 (stereo not drawn),-8%,465%,.,1%
FC(F)(F)c1ccccc1-n1c(-c2ccco2)n[nH]c1=S,-6%,10%,113%,-2%
CC(C)(C)c1cc(C(=O)Nc2ccc(F)cc2)n(Cc2ccc(F)cc2)n1,2%,12µM*,10µM*,-13%
CC(C)(C)OC(=O)N1CCC[C@H]1c1nnc(SCc2c(Cl)cccc2Cl)o1,0%,?,9.3µM*,-23%
Cc1cc(OCC(O)CN2C(C)CCCC2C)ccc1C(C)C (stereo not drawn),.,?,9.3µM*,-2%
SMILES,Sm TGR inh,Pf growth 96h,Pf growth 48h,SARS PLpro yeast
COc1cc2[nH]c(=O)n(CCC(=O)N3CCN(c4cc(Cl)ccc4C)CC3)c(=O)c2cc1OC,3%,0%,12µM*,-1%
C#CCOc1ccc(-c2nnc(Nc3ccc(NC(C)=O)cc3)c3ccccc23)cc1,6%,.,.,.
COc1ccc(C(c2nnnn2C(C)(C)C)N2CCN(c3nc4ccccc4s3)CC2)cc1OC (stereo not drawn),1%,?,5.2µM*,19%
OC(c1ccccc1)(C1CCCCC1)C(CN1CCOCC1)c1ccccc1 (stereo not drawn),0%,2%,2.9µM*,-4%
COc1ccc(-c2ccc(C)cc2)cc1[C@H]1[C@@H]2C=CCC[C@@]2(C)C(=O)N1Cc1ccccc1,-18%,?,12µM*,-2%
CCOC(=O)c1c(S(=O)(=O)NCC(=O)Nc2ccc(F)cc2)c(C)n(C)c1C,2%,?,11%,2%
C/C(=N/NC(=O)c1nnn(-c2nonc2N)c1-c1ccccc1)c1ccncc1,-10%,7.4µM*,17%,2%
COc1ccc(NC(=O)CSc2nc3c(c(=O)[nH]2)CCC3)cc1,-5%,.,.,.
Nc1nonc1-n1nnc(C(=O)N/N=C/c2c(F)cccc2Cl)c1-c1ccc2c(c1)OCO2,-2%,6.6µM*,13µM*,1%
Cc1ccc(NC(=O)C2CCCN2c2nn3c(=O)cc(C)nc3s2)cc1 (stereo not drawn),-26%,12µM*,14%,-6%
O=C(NCc1ccco1)C1CCN(S(=O)(=O)c2ccccc2C(F)(F)F)CC1,-2%,?,10µM*,3%
CN(Cc1ccccc1)C(=O)C1CCN(S(=O)(=O)c2cccc3nonc23)CC1,0%,13µM*,-9%,-4%
CCOC(=O)c1c(NC(=O)CC)sc2c1CCN(Cc1ccccc1)C2,2%,14%,?,-4%
COC(=O)CN(c1ccc(OC)cc1OC)S(=O)(=O)c1ccccc1[N+](=O)[O-],-3%,4%,0%,1%
CCN(CC)C(=O)CSc1nc2cc3c(cc2c(=O)n1CCCCCC(=O)NCCc1ccc(OC)c(OC)c1)OCO3,-8%,.,.,.
Cn1c(Oc2ccc(Cl)cc2)nc2c1c(=O)n(Cc1ccc(F)cc1)c(=O)n2C,-1%,.,.,.
Cc1ccc(S(=O)(=O)n2ccc(-c3ccc(OCc4c(F)cccc4Cl)cc3)n2)cc1,1%,-109%,9.3µM*,9%
CN(C)c1nc(-c2cn(CCC#N)c3ccccc23)cs1,-1%,?,?,-2%
O=C1CC(/C=C/c2ccccn2)=Nc2ccccc2N1,?,0%,?,-1%
CC(C)(C)n1nnnc1C(c1cccc(C#N)c1)N1CCCc2ccccc21 (stereo not drawn),-2%,23%,9.3µM*,-6%
Cc1cc2c(cc1S(=O)(=O)N(C)CC(=O)Nc1ccc(C#N)cc1)OCC(=O)N2,5%,.,.,.
NS(=O)(=O)c1cccc(NC(=O)COc2ccc([N+](=O)[O-])cc2)c1,-5%,119%,9.3µM*,2%
Cc1ccc(NC2=NC(c3ccc(C)cc3)n3c(nc(C)cc3=O)N2)cc1 (stereo not drawn),3%,12µM*,?,-1%
Cc1ccc(NC(=O)c2cccc(NC(=O)CC3SC(N4CCCCC4)=NC3=O)c2)nc1 (stereo not drawn),-1%,?,-21%,1%
CCN(CC)CCCCN1c2ccccc2Sc2ccccc21,-13%,-3%,?,-1%
O=C(CN1C(=O)NC(c2ccccc2)(c2ccccc2)C1=O)NCc1ccc(F)cc1,.,.,.,3%
COc1ccc(C)cc1C(=O)CCC(=O)Nc1ccccc1N1CCOCC1,22µM*,21%,?,-18%
CCc1nnc2c(N(C)S(=O)(=O)c3ccc(C)cc3)nc3ccccc3n12,-9%,8%,-1%,-1%
